Assay [1] addresses Mitogen-activated protein kinase kinase kinase kinase 4 (Homo sapiens) (UniProt O95819). To be noted: at 1 µM.
Assay [2] deals with Dual specificity mitogen-activated protein kinase kinase 1 (Homo sapiens) (UniProt Q02750). To be noted: at 0.1 µM.
Assay [3] has the same target. To be noted: at 1 µM.
In assay [4] the target is Misshapen-like kinase 1 (Homo sapiens) (UniProt Q8N4C8). To be noted: at 0.1 µM.
Assay [5] shares this target. To be noted: at 1 µM.
The target in assay [6] is T1, Serine/threonine-protein kinase 4 (Homo sapiens) (UniProt Q13043).
T1 sequence (whole entry): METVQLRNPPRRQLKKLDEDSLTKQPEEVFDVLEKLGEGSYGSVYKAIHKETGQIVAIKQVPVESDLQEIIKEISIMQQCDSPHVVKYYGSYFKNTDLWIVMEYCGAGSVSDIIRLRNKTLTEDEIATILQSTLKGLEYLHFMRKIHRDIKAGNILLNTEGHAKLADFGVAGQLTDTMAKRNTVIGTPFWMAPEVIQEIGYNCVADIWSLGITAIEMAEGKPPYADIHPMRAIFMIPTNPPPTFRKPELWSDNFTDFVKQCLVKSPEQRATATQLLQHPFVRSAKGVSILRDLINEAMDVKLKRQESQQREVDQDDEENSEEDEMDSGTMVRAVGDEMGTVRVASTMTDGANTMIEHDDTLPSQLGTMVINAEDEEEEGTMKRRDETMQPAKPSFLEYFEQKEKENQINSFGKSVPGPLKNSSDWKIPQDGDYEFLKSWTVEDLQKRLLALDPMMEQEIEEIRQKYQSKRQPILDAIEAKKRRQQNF
To be noted: at 0.1 µM.

Assay [7] has as its target T1, Serine/threonine-protein kinase 4 (Homo sapiens). To be noted: at 1 µM.
For assay [8], the target named is T2, Serine/threonine-protein kinase 3 (Homo sapiens) (UniProt Q13188).
T2 sequence (whole entry): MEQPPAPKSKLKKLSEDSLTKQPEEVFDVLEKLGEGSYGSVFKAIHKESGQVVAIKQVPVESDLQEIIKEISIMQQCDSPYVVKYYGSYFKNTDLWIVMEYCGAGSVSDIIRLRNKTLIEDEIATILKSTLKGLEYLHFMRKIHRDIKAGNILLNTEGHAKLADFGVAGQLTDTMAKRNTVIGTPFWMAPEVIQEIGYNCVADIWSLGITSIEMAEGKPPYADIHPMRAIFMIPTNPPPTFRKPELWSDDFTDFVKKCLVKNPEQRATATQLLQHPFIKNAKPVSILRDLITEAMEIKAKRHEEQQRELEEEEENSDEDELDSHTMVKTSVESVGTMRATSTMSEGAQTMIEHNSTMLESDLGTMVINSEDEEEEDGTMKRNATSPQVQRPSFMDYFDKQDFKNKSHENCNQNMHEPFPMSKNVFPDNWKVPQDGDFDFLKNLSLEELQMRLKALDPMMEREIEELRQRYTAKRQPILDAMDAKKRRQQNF
The following applies: at 0.1 µM.

Assay [9] has as its target T2, Serine/threonine-protein kinase 3 (Homo sapiens). To be noted: at 1 µM.
For assay [10], the target named is Serine/threonine-protein kinase 26 (Homo sapiens) (UniProt Q9P289). The following applies: at 0.1 µM.
Assay [11] shares this target. To be noted: at 1 µM.
The target of assay [12] is Serine/threonine-protein kinase PAK 1 (Homo sapiens) (UniProt Q13153). To be noted: at 0.1 µM.
Assay [13] shares this target. The following applies: at 1 µM.
Assay [14] concerns the target Serine/threonine-protein kinase PAK 2 (Homo sapiens) (UniProt Q13177). The following applies: at 0.1 µM.
Assay [15] shares this target. The following applies: at 1 µM.
The target in assay [16] is Serine/threonine-protein kinase PAK 3 (Homo sapiens) (UniProt O75914). To be noted: at 0.1 µM.
The target is the same in assay [17]. The following applies: at 1 µM.
In assay [18] the target is Serine/threonine-protein kinase PAK 5 (Homo sapiens) (UniProt Q9P286). To be noted: at 0.1 µM.
For assay [19] the target is unchanged. The following applies: at 1 µM.
In assay [20] the target is Serine/threonine-protein kinase PAK 6 (Homo sapiens) (UniProt Q9NQU5). The following applies: at 0.1 µM.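 Also: mean PAK6 inhibition reported from the GSK PKIS screen.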

The record followed here is ChEMBL document CHEMBL1961873, “Compounds: GSK PKIS; Assays: Nanosyn kinase panel” (2012).

Structures are written as SMILES.

Dual specificity mitogen-activated protein kinase kinase 1 (Homo sapiens), sequence (Q02750 whole entry): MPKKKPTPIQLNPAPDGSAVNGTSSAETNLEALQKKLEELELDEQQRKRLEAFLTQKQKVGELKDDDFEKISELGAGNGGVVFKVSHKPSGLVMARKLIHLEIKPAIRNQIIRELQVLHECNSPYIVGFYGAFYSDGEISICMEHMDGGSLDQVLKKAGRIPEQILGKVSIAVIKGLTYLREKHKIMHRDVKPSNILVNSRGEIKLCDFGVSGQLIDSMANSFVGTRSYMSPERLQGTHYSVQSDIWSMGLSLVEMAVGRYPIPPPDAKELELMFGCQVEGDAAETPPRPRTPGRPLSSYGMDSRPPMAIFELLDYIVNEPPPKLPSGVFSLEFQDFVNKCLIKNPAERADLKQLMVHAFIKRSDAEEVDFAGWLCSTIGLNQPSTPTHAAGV
Serine/threonine-protein kinase PAK 2 (Homo sapiens), sequence (Q13177 whole entry): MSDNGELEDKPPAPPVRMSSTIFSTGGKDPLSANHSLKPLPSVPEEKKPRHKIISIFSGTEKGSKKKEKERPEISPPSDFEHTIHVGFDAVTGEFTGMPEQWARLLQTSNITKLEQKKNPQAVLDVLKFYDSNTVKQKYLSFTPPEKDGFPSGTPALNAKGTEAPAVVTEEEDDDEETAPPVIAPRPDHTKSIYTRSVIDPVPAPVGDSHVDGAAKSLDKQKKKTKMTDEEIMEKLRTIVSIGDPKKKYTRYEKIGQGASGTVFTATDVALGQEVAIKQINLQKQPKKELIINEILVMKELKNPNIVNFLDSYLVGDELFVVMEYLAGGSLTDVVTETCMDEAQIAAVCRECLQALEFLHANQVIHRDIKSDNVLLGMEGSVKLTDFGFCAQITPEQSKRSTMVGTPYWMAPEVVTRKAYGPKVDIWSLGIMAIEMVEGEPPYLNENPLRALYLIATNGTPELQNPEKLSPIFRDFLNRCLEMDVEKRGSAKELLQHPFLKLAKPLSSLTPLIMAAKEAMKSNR
Mitogen-activated protein kinase kinase kinase kinase 4 (Homo sapiens), sequence (O95819 2-1239 limits assumed): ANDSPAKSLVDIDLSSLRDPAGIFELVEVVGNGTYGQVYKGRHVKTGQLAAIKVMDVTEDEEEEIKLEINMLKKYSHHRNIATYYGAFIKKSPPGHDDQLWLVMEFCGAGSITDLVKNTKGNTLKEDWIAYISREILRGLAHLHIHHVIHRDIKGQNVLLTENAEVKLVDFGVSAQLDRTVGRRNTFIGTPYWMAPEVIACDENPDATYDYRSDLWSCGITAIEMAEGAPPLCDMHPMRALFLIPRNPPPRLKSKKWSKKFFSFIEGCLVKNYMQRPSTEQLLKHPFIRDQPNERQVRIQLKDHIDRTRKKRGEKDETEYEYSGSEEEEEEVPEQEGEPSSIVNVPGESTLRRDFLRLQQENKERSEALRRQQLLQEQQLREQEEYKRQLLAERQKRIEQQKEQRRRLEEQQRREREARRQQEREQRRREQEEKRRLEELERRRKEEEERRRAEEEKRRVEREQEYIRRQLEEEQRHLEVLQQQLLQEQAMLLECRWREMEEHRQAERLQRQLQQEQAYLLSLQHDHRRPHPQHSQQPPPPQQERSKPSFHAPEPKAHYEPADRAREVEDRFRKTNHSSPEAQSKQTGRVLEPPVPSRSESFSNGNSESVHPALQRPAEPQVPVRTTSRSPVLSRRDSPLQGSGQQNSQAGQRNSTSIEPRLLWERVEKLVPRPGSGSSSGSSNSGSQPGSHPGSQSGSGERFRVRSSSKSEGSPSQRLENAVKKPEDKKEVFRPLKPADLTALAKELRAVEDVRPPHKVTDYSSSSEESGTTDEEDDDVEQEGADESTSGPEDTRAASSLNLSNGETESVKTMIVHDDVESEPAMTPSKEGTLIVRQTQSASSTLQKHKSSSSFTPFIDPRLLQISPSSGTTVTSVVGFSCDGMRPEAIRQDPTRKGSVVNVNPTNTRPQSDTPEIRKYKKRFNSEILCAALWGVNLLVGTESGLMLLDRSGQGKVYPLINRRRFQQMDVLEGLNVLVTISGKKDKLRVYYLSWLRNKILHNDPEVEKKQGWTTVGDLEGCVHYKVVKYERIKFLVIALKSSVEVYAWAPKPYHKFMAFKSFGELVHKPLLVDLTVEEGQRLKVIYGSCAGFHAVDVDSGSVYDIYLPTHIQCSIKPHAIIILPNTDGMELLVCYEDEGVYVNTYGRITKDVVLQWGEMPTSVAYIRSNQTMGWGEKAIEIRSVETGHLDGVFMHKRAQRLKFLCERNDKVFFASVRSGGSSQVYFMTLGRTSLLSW
Serine/threonine-protein kinase PAK 6 (Homo sapiens), sequence (Q9NQU5 whole entry, looked up): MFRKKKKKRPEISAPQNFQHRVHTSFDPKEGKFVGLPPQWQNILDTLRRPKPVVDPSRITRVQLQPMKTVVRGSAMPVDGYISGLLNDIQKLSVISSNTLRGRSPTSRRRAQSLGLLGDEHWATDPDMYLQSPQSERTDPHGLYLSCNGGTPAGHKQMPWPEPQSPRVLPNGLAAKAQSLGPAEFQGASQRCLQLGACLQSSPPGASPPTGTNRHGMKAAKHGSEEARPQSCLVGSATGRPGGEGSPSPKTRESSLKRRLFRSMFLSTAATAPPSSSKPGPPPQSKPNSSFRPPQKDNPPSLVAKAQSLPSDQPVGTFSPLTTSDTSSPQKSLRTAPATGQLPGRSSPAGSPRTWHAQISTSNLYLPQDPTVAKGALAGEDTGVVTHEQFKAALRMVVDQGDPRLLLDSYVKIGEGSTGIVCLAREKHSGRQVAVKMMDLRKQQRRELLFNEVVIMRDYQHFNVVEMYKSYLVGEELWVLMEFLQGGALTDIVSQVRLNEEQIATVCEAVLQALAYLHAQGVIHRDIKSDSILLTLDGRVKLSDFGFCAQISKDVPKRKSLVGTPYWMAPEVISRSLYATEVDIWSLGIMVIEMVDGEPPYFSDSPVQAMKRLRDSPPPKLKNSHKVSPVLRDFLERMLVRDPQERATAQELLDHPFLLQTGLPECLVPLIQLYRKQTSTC
Serine/threonine-protein kinase PAK 5 (Homo sapiens), sequence (Q9P286 whole entry, looked up): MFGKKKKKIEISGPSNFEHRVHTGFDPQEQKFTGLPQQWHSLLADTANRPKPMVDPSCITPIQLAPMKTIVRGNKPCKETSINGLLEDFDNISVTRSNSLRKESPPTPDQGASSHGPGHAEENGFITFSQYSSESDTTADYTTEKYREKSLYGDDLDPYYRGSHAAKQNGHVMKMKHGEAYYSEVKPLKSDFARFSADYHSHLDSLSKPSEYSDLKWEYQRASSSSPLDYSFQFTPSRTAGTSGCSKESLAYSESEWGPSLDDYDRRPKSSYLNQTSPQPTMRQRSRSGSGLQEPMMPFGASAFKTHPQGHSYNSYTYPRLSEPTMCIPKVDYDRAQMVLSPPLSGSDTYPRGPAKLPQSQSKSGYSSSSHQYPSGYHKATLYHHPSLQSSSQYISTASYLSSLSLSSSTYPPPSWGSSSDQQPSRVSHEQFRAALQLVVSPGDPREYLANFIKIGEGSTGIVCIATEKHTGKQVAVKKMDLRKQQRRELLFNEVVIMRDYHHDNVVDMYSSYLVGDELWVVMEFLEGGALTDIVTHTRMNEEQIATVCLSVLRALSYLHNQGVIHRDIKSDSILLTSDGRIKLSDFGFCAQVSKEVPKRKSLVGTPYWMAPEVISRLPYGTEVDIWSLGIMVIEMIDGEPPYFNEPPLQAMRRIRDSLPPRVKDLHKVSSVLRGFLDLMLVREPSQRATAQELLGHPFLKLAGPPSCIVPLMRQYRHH
Serine/threonine-protein kinase PAK 1 (Homo sapiens), sequence (Q13153 whole entry): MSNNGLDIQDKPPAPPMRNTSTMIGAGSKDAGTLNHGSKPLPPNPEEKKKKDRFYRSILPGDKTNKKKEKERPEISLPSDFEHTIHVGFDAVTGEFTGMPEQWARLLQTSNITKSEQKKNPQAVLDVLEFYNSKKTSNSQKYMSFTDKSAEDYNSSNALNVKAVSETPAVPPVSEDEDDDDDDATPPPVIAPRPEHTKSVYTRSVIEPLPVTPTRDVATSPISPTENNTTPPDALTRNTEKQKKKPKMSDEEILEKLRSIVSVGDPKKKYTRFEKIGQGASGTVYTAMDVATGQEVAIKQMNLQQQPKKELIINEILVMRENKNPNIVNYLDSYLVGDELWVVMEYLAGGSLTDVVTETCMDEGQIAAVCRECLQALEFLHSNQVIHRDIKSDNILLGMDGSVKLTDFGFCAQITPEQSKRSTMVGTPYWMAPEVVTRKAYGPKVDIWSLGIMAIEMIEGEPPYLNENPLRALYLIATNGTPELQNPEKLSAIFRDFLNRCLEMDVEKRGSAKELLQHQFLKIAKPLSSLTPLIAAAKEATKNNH
Serine/threonine-protein kinase 26 (Homo sapiens), sequence (Q9P289 2-416 limits assumed): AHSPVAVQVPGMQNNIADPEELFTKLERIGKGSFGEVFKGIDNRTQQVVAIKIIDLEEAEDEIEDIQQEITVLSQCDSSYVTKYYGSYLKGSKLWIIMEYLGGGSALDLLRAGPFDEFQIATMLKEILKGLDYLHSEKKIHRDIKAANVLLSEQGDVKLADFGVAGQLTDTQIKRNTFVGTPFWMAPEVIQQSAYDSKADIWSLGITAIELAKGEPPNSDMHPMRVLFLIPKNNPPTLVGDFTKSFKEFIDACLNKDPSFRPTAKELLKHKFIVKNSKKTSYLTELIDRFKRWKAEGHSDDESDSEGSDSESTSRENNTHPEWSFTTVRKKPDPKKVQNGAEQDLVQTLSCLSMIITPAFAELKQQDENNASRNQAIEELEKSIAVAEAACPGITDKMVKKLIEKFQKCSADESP

Take `FC(F)(F)c1cccc(-c2nn3ncccc3c2-c2ccnc(Nc3ccc4c(c3)OCCO4)n2)c1`: the inhibition (usually the relative decrease from the control value, in per cent) in assay [1] was determined as 58.1%; in [2], 2.31%; in [3], 4.08%; in [4], 9.69%; in assay [5], 55.8%; in assay [6], 4.33%. Also, the inhibition was 6.24% in [7]; 5.41% in assay [8]; 4.99% in [9]; -0.12% in [10]; 0.56% in assay [11]; 3.7% in assay [12]. Besides, the inhibition in [13] is 3.72%; in assay [14], 1.01%; in [15], 1.43%; in assay [16], 1.69%; in assay [17], 2.03%; in [18], -5.89%. For the same molecule, the results for the inhibition in assay [19] and in assay [20] were -2.25% and -3.42%, respectively.
On to `N#Cc1c(NC(=O)c2ccc(F)cc2)sc2c1CCCC2`, for which the inhibition in assay [1] was 5.3%; in assay [2] it was 1.23%; in assay [3] it was 1.68%; in assay [4] it was 2.23%; in assay [5] it was 4.89%; in assay [6], -0.35%. In addition, the inhibition was 2.59% in [7]; 0.16% in assay [8]; 3.36% in assay [9]; -0.1% in [10]; 2.43% in [11]; -0.82% in [12]. The inhibition in assay [13] is 3.8%; in [14], 0.64%; in [15], 0.15%; in assay [16] it was 1.5%; in [17], 1.26%; in assay [18], -0.93%. Also, the values for the inhibition in assay [19] and in assay [20] were -0.51% and -7.52%, respectively.
As for `COc1cc(/C=N/Nc2ncnc3[nH]ncc23)ccc1O`, the inhibition came out at 38.5% in assay [1]; 3.54% in assay [2]; 3.75% in assay [3]; 6.75% in assay [4]; 25.1% in [5]; 6.37% in [6]. Moreover, the inhibition in assay [7] is 19.5%; in [8] it was 5.9%; in assay [9], 15.1%; in assay [10], -1.06%; in [11], 5.4%; in assay [12] it was 1.82%. For the same molecule, the inhibition stood at 6.64% in assay [13]; 2.22% in assay [14]; 1.35% in assay [15]; 4.08% in [16]; 4.44% in assay [17]; 10.5% in assay [18]. Moreover, the inhibition is 11.8% in assay [19] and -5.57% in [20].
With `COc1cc2c(cc1Nc1nc(Nc3ccsc3C(N)=O)c3cc[nH]c3n1)N(C(=O)CN(C)C)CCC2(C)C`, the inhibition in [1] turned out to be 14.8%; in [2], 6.86%; in assay [3], 12.3%; in assay [4], 11.4%; in assay [5], 15.3%; in [6] it was 15.6%. Further, the inhibition in [7] was 47.7%; in [8] it was 12.3%; in assay [9], 22.1%; in [10], 3.1%; in assay [11] it was 0.56%; in [12] it was 8.7%. For the same molecule, the inhibition is 7.09% in assay [13]; 2.44% in assay [14]; 3.48% in assay [15]; 5.68% in assay [16]; 5.85% in assay [17]; -2.38% in assay [18]. Also, the inhibition is -3.07% in assay [19] and -6.17% in [20].
On to `c1ccc(COc2ccc(Nc3ncnc4ccc(-c5ccco5)cc34)cc2)cc1`, for which the inhibition was 6.14% in [1]; 1.63% in assay [2]; 1.55% in [3]; 4.04% in assay [4]; 3.27% in assay [5]; -0.04% in [6]. Also, the inhibition amounted to 0.76% in assay [7]; 0.84% in assay [8]; 1.9% in [9]; 1.19% in assay [10]; 1.35% in [11]; 5.7% in [12]. In addition, the inhibition in assay [13] is 3.88%; in assay [14], -0.79%; in [15], -0.42%; in [16] it was 0.44%; in assay [17], 1.49%; in [18] it was -1.27%. Also, the inhibition was -4.07% in assay [19] and 3.06% in assay [20].
In the case of `O=C(Nc1n[nH]c2cc(-c3ccc(F)cc3)ccc12)C1CC1`, the inhibition was found to be 70.1% in assay [1]; 3.48% in assay [2]; 3.42% in [3]; 16.2% in assay [4]; 56% in assay [5]; 2.34% in assay [6]. The inhibition in [7] was 4.72%; in [8] it was 2.91%; in assay [9], 4.55%; in assay [10], -1.43%; in assay [11], -1.27%; in assay [12], 5.64%. In addition, the inhibition in [13] turned out to be 5.57%; in assay [14], 1.33%; in [15], 0.78%; in assay [16], 3.25%; in assay [17] it was 3.1%; in assay [18], 4.4%. Besides, the inhibition is -1.87% in [19] and 2.33% in assay [20].
On to `CC(=O)Nc1cccc(C#Cc2cncnc2Nc2ccc(OCc3cccc(F)c3)c(Cl)c2)c1`, for which the inhibition in [1] amounted to 2.59%; in assay [2], 2.07%; in [3] it was 3.13%; in [4] it was 2.21%; in assay [5], 3.87%; in assay [6], 3.97%. Moreover, the inhibition in assay [7] is 5.79%; in assay [8], 4.97%; in [9], 2.1%; in assay [10], 1.4%; in [11], -0.92%; in assay [12], 3.48%. Moreover, the inhibition in [13] was 6.05%; in [14], 2.19%; in [15] it was 1.41%; in [16], 2.92%; in [17], 3.79%; in [18], -5.54%. The inhibition in assay [19] is 1.62%; in assay [20], 2.97%.
